From PubChem BioAssay
Most compounds without a hit are left out; they make up all but 21% or so of the library.
CHX counter: Cycloheximide Counterscreen for Small Molecule Inhibitors of Shiga Toxin | cell reporter, cycloheximide protein synthesis inhibition counterscreen | 12% of 300,000 active | max response, %; in the data active means max response mostly above about 13%, no sharp cut-off; inactive means mostly below about 14%; further: read at 38.3 µM for the half of the compounds with a filed dose; 0% is about no effect
HCV inh: qHTS Assay for Inhibitors of Hepatitis C Virus (HCV); Potency, µM (top dose mostly 41.8 µM), inactives show at the highest dose activity change, negative = inhibition, usual class: inhibitors; 3.4% of 340,000 active; Huh7.5.1 HCVcc-Cre infection, luciferase reporter, 44 h; further: potency means the concentration at half of the fitted maximal effect; on the % scale 0 is the no-effect control and ±100 the full control effect
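Reporter virus HCVcc-Cre (~0.5 moi) infects cells exposed to compound; seeding density 1,000 cells/well with 4 h settling beforehand. Luminescence, 15 sec read, taken 44 h post-infection following a 15 min RT substrate incubation.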
Pf growth 48h: Primary qHTS for delayed death inhibitors of the malarial parasite plastid, 48 hour incubation; Potency, µM (doses to about 28.7 µM), without a hit: at the highest dose activity change, negative = inhibition, hits mostly inhibitors; AID 504832, 2011; 5.9% of 310,000 active; P. falciparum luciferase growth in erythrocytes, 48 h; further: potency means the concentration at half of the fitted maximal effect; on the % scale 0 is the no-effect control and ±100 the full control effect
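Parasite viability was followed by luminescence of a genomically integrated firefly luciferase. Cultures held 0.1% parasitemia at 2% hematocrit (final), incubated under 5% CO2 at 37 C.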
Shiga toxin inh: A qHTS for Small Molecule Inhibitors of Shiga Toxin | 9.2% of 290,000 active | AID 2315, 2010 | inhibition, % at 38.7 µM | Vero cells, Shiga toxin protein synthesis inhibition reporter; in the data active means inhibition mostly above about 28%, no sharp cut-off; inactive means mostly below about 43%; further: 0% is about no effect
Pf growth 96h: Primary qHTS for delayed death inhibitors of the malarial parasite plastid, 96 hour incubation; Potency, µM (highest dose often 28.7 µM), for inactives: at the top dose activity change, negative = inhibition, most hits filed as inhibitors; P. falciparum luciferase reporter growth, 96 h; 6.9% of 320,000 active; AID 504834, 2011; further: potency means the concentration at half of the fitted maximal effect; on the % scale 0 is the no-effect control and ±100 the full control effect
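Readout is luminescence from an integrated firefly luciferase in P. falciparum. Red cells, 2% hematocrit and 0.05% parasitemia final, were cultured with compound through two parasite generations (96 hours) at 37 C, 5% CO2.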
HCMV antiviral: qHTS Assay for inhibitors of the human cytomegalovirus (HCMV); HFF cells, HCMV-luciferase reporter, 72 h; active compounds read low; activity change, negative = inhibition, % at 57.5 µM; 4.5% of 410,000 active; AID 1259415, 2018; in the data active means activity change below about -60%; inconclusive means no clear call, values can overlap the other calls; inactive means above about -39%; further: on the % scale 0 is the no-effect control and ±100 the full control effect
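Inhibition of viral replication was scored as loss of reporter luminescence in HFFs infected with HCMV-luciferase (MOI 1 PFU/cell) for 72 h; compounds tested at 2 doses, normalized to buffer and Salinomycin controls.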
Starred values were filed as active, the others as inactive; i = inactive; ? = inconclusive; nt = no result shown; + = active, no number; [ ] = dose if it differs, or a comment. Unless noted, the call rests on the fitted dose curve; in most records, active means well fitted inhibition curve with a large enough effect; inconclusive means small, poorly fitted or top-dose-only effect, or another doubt; inactive means no such curve, though single readings can be large or run the other way.

SMILES	CHX counter	HCV inh	Pf growth 48h	Shiga toxin inh	Pf growth 96h	HCMV antiviral
COc1cccc(C(=O)Nc2cc3c(cc2Cl)OCCCO3)c1	75.6*	-7.2%	249.1%	83.7*	311.0%	48.2
CC(=O)Nc1ccc(C(=O)N/N=C(\C)CC(=O)Nc2ccc(OCc3ccccc3)cc2)cc1	18.5*	4.7%	10.7%	-2.2	50.1%	-18.7
CCc1ccc(-c2cc(C(=O)N/N=C/c3ccccn3)[nH]n2)cc1	22.0	8.8%	?	29.0	-17.4%	-2.4
COc1cc(/C=C/c2nc3ccccc3s2)cc(OC)c1O	40.6*	?	303.7%	77.7*	i	38.2
Cc1ccc(NC(=O)N2CC3CCCN3c3ccccc32)c(C)c1 (configuration not stated)	nt	nt	nt	nt	nt	9.0
Cn1c(CNC(=O)Nc2cccc(Cl)c2)nnc1SCc1ccccc1	-2.3	10.6%	?	-21.1	13.1µM*	32.2
CCN(CC)CCC(c1ccc2c(c1)OCO2)c1c(OC)cc(OC)c2c(C)cc(=O)oc12 (configuration not stated)	9.3	nt	nt	-12.6	nt	nt
CCOC(=O)Cc1csc(NC(=O)c2sc3nc4ccc(CC)cc4cc3c2N)n1	23.7*	29.7%	133.4%	81.2*	35.5%	4.8
O=C(NC1CCCC1)C(c1ccncc1)N(C(=O)Cc1cccs1)c1cccc(F)c1 (configuration not stated)	-6.4	5.2%	13.0%	1.1	2.2%	-23.1
CCOc1ccc(NC(=O)c2sc3nc(N4CCOCC4)c4c(c3c2N)CCCC4)cc1	-3.5	11.7%	?	1.9	13.1µM*	-25.5
CCOC(=O)c1c(C)n(-c2ccc(C)cc2)c2c(C(C(C)=O)C(=O)O)c(Br)c(O)c(O)c12 (configuration not stated)	13.5	11.2µM*	?	-15.9	nt	?
O=C(Cn1c(=O)cnc2ccccc21)Nc1cccc(S(=O)(=O)N2CCCCC2)c1	nt	?	?	nt	?	3.9
Cn1c(=O)c2sccc2n2c(CCCC(=O)NCCc3ccccc3)nnc12	9.1	6.5%	?	-14.2	?	-1.6
Oc1ccc(CNCc2ccc3c(c2)OCO3)c2cccnc12	nt	nt	8.28µM*	nt	?	nt
CCOc1ccccc1CNC(=O)c1cc2oc3ccccc3c2n1CC	12.5	?	nt	-16.3	1.17µM*	-70.0*
COc1ccc(NC(=O)c2ccc(S(=O)(=O)N3CC(C)OC(C)C3)cc2)cc1 (configuration not stated)	nt	?	nt	nt	nt	-16.4
CCOc1ccccc1NC(=O)CN1C(=O)COc2ccc(S(=O)(=O)N3CCCCC3)cc21	nt	nt	nt	nt	nt	-14.6
COC(=O)c1ccc(C2c3c(oc4ccc(C)cc4c3=O)C(=O)N2Cc2ccc3c(c2)OCO3)cc1 (configuration not stated)	nt	nt	nt	nt	nt	-109.5*
CCOc1ccccc1NC(=O)/C=C/c1ccc(S(=O)(=O)N2CCOCC2)cc1	nt	10µM*	4.65µM*	nt	4.65µM*	-4.9
O=C(Nc1ccc2c(c1)OCCO2)NC12CC3CC(CC(C3)C1)C2	49.2*	3.6%	128.9%	107.9*	25.3%	51.7
NC(=O)CSc1nnc2sc3ccccc3n12	-1.7	15.5%	-1.1%	-37.6	3.4%	10.4
COc1ccc(-c2csc(NC(=O)CCNC(=O)c3ccco3)n2)cc1OC	nt	?	11.7µM*	nt	?	-9.1
Cc1nc2ccc(S(=O)(=O)N(C)CC(=O)Nc3ccc(C(C)C)cc3)cc2s1	nt	nt	nt	nt	nt	-60.4*
COc1ccccc1CN1CCc2c([nH]c3ccccc23)C1	-1.5	-17.1%	?	-9.4	4.3%	44.9
COC(=O)[C@@H]1[C@@H](CO)[C@@H]2Cn3c(ccc(Br)c3=O)[C@H]1N2C(=O)c1ccncc1	nt	nt	nt	nt	nt	-3.0
SMILES	CHX counter	HCV inh	Pf growth 48h	Shiga toxin inh	Pf growth 96h	HCMV antiviral
Cc1ccc(NC(=O)CCN2CCC(C)CC2)cc1	-3.1	-2.5%	34.2%	-6.4	13.1µM*	11.3
CC(C)c1ccc(C(=O)NNC(=O)C2CC=CCC2C(=O)O)cc1 (configuration not stated)	28.4*	18.0%	31.8%	64.1*	32.6%	38.4
Cc1cc2n(n1)C(c1ccccc1)Nc1ccccc1-2 (configuration not stated)	8.9	25.1µM*	22.1%	13.7	?	19.2
CC(C)(C)NC(=O)c1cc(-c2ccccc2)n[nH]1	3.7	9.6%	82.7%	11.0	?	8.4
COc1cccc(-c2nnc(NC(=O)c3ccc(S(=O)(=O)N4CC(C)OC(C)C4)cc3)o2)c1 (configuration not stated)	-1.4	?	nt	-9.6	4.0%	-94.4*
COc1ccc(C)cc1N(CC(=O)N/N=C/c1ccccc1C(=O)O)S(=O)(=O)c1ccccc1	4.6	28.3%	?	-7.0	?	-26.4
Cc1cc(NC(=O)CCC(=O)NNC(=O)c2ccc(C(C)(C)C)cc2)no1	35.6*	-6.7%	162.3%	80.0*	-16.1%	-74.8*
Cc1cc(NC(=O)Cn2c(=O)c3c(ncn3CC(C)C)n(Cc3ccccc3)c2=O)no1	0.1	8.3%	8.28µM*	21.3	4.65µM*	21.7
CC(C)(C)C(=O)N1CCN(c2ccc([N+](=O)[O-])c(-n3nc(-c4ccccc4)c4ccccc4c3=O)c2)CC1	-5.0	-11.2%	5.22µM*	24.3	9.28µM*	-33.7
COC(=O)c1cc(=O)c2c(ccc3oc(=O)ccc32)[nH]1	nt	nt	nt	nt	nt	43.9
CC(=O)Nc1ccc2c(c1)C(=O)N(c1ccc(C)cc1)C2=O	51.3*	1.7%	nt	+	15.3%	20.3
O=c1oc2ccccc2c2c1C1O[C@](c3ccsc3)(Cc3c1ccc1ccccc31)O2	19.0*	nt	45.4%[5.75 µM]	i	?	nt
CC(C)(C)CC(=O)NCC(c1ccc2c(c1)OCO2)N1CCN(c2ccccc2)CC1 (configuration not stated)	nt	nt	nt	nt	nt	-1.8
O=C(CCSc1ccc(Br)cc1)c1ccc(O)cc1	-1.5	-3.3%	-2.8%	5.9	4.9%	-31.2
COc1ccc(C(=O)Cn2cnc3ccccc3c2=O)cc1	40.9*	6.7%	79.1%	88.6*	130.6%	22.6
CCN(Cc1ccccc1)Cc1c(O)ccc2oc(C)c(C(=O)Nc3ccc(C)cc3C)c12	nt	nt	nt	nt	nt	-12.3
Cc1cccc(NC(=O)Cn2nc(-c3ccccc3)c3cnc4ccccc4c32)c1	nt	nt	nt	nt	nt	-0.2
COc1cccc(-n2ccnc2SCC(=O)Nc2cccc(C)c2C)c1	nt	nt	nt	nt	nt	-5.4
O=C(CN1C(=O)NC2(CCCCC2)C1=O)Nc1ccc2c(c1)OCCCO2	nt	4.9%	423.1%	nt	480.3%	4.5
COc1ccc(-c2[nH]c(-c3ccc(C)cc3)nc2SCC(=O)Nc2nccs2)cc1	-0.2	?	-5.4%	30.7	?	16.9
